Results published in PubChem BioAssay.
Activity calls are given as the source filed them.

Assays:
[1] = optical density shifts of acrAB sulA E. coli – strain DRC41, OD650, 48 h, E. coli filamentation inducer project, primary screen (AID 1152); details: higher = more signal, called active from +8 up or from −8 down;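 note: E. coli MC1000 strain DRC41 lacking acrAB efflux pump and sulA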
[2] = probe aLefty1 binding on compound microarray – biochemical, small-molecule microarray, 635/667 nm fluorescence, primary screen (AID 1153); details: higher = more signal;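 note: score merges spot fluorescence with signal-to-noise ratio from the scanned slide images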
[3] = plasmodial surface anion channel blockers, osmotic lysis – cell-based, P. falciparum Indochina, OD700, 1 h, primary screen (AID 1154); details: P. falciparum Indochina infected RBC osmotic lysis, higher = more signal, called active from +8 up or from −8 down
[4] = plasmodial surface anion channel blockers, osmotic lysis – cell-based, P. falciparum Indochina, OD700, 2 h, primary screen (AID 1155);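 note: lysis reports solute entry through the parasite surface anion channel PSAC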; details: P. falciparum Indochina infected erythrocytes, higher = more signal, called active from +8 up or from −8 down
[5] = changes in parasitized red cell lysis, either direction – P. falciparum Indochina, OD700, 3 h, PSAC antagonist project, primary screen (AID 1156); details: P. falciparum-infected erythrocytes, osmotic lysis, higher = more signal, called active from +8 up or from −8 down
[6] = plasmodial surface anion channel blockers, osmotic lysis – cell-based, P. falciparum Indochina, OD700, 18 h, primary screen (AID 1157); details: P. falciparum Indochina infected erythrocytes, osmotic lysis OD700, 18 h; higher = more signal, called active from +8 up or from −8 down
[7] = S6 kinase pathway phospho-S6 level changes – cell-based, A549, cytoblot, luminescence, serum-stimulated, primary screen (AID 1158); details: 5 h, higher = more signal;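 note: serum-stimulated A549 lung adenocarcinoma cells; signal is phosphorylated S6 detected by cytoblot immunostaining with HRP secondary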
[8] = target: NADPH oxidase 2 (Homo sapiens) (UniProt P04839); experiment: compounds shifting NOX2 Amplex Red fluorescence – cell-based, HEK293-NOX2, PMA-stimulated, NOX inhibitor project, primary screen (AID 1159); details: 45 min, higher = more signal, called active from +8 up or from −8 down; note: test concentration not given here
[9] = target: NADPH oxidase 4 (Homo sapiens) (UniProt Q9NPH5); experiment: compounds shifting NOX4 Amplex Red fluorescence – cell-based, HEK293-NOX4, tetracycline-induced, NOX inhibitor project, primary screen (AID 1160); details: HEK293-NOX4, Amplex Red H2O2 fluorescence, 45 min; higher = more signal, called active from +8 up or from −8 down
[10] = target: NADPH oxidase 5 (Homo sapiens) (UniProt Q96PH1); experiment: compounds shifting NOX5 Amplex Red fluorescence – cell-based, HEK293-NOX5, NOX inhibitor project, primary screen (AID 1161); details: HEK293-NOX5, ionomycin, 45 min, higher = more signal
[11] = compound effects on lung adenocarcinoma cell viability – A549, calcein-AM fluorescence, 48 h, basal, profiling panel (AID 1162); details: higher = more signal; note: test concentration not given here
[12] = compound effects on differentiated 3T3-L1 adipocyte viability – cell-based, 3T3-L1 adipocytes, calcein-AM fluorescence, 48 h, basal, profiling panel (AID 1163); details: 3T3-L1 adipocytes viability, higher = more signal; note: test concentration not given here
[13] = compound effects on hepatocellular carcinoma cell viability – HepG2, calcein-AM fluorescence, 48 h, basal, profiling panel (AID 1164); details: higher = more signal; note: test concentration not given here
[14] = compound effects on multiple myeloma cell viability – MM1S, calcein-AM fluorescence, 48 h, basal, profiling panel (AID 1165); details: higher = more signal;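 note: viability of MM1S multiple myeloma cells under basal unstimulated conditions; test concentration not given here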
[15] = calcein-AM signal in unstimulated myeloma cells – cell-based, calcein-AM fluorescence, 48 h, PK04 Diversity Set, profiling panel (AID 1166); details: RPMI8226 myeloma viability, higher = more signal;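 note: cells grown under basal conditions without added stimulus; test concentration not given here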
[16] = JC-1 mitochondrial signal, unstimulated HepG2 cells – cell-based, JC-1 fluorescence, 24 h, 100 nL compound, profiling panel (AID 1167); details: HepG2 mitochondrial potential, higher = more signal; note: test concentration not given here
[17] = JC-1 mitochondrial signal, unstimulated adipocytes – cell-based, JC-1 fluorescence, 3T3-L1 adipocytes, 24 h, 100 nL compound, profiling panel (AID 1168); details: JC-1 mitochondrial fluorescence, higher = more signal, called active from +8 up or from −8 down; note: test concentration not given here
[18] = JC-1 mitochondrial signal, unstimulated myeloma cells – cell-based, JC-1 fluorescence, RPMI8226, 24 h, 100 nL compound, profiling panel (AID 1169); details: JC-1 mitochondrial potential fluorescence, higher = more signal; note: test concentration not given here
[19] = JC-1 mitochondrial signal, unstimulated MM1S myeloma – cell-based, JC-1 fluorescence, 24 h, 100 nL compound, profiling panel (AID 1170); details: MM1S mitochondrial potential, higher = more signal; note: test concentration not given here
[20] = resazurin metabolic signal in A549 cells – cell-based, resazurin fluorescence, 24 h, PK04 Diversity Set, profiling panel (AID 1171); details: A549 viability, higher = more signal, called active from +8 up or from −8 down; note: test concentration not given here

Sequence of NADPH oxidase 2 (Homo sapiens) (P04839 whole entry, looked up): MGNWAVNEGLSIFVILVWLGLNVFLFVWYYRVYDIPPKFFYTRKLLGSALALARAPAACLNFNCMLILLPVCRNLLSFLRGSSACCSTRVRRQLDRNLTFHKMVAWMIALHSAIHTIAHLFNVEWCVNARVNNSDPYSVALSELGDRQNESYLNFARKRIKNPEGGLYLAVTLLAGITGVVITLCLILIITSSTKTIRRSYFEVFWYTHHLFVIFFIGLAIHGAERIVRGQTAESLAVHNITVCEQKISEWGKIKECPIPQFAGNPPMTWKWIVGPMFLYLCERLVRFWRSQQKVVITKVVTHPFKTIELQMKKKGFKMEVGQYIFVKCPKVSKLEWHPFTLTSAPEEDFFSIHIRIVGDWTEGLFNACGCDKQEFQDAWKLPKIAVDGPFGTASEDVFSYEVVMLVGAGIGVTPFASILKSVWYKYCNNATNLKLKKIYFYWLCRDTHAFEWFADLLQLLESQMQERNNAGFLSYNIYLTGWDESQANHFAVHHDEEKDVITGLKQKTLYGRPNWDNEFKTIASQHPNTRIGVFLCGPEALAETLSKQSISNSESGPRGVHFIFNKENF
Sequence of NADPH oxidase 5 (Homo sapiens) (Q96PH1 whole entry, looked up): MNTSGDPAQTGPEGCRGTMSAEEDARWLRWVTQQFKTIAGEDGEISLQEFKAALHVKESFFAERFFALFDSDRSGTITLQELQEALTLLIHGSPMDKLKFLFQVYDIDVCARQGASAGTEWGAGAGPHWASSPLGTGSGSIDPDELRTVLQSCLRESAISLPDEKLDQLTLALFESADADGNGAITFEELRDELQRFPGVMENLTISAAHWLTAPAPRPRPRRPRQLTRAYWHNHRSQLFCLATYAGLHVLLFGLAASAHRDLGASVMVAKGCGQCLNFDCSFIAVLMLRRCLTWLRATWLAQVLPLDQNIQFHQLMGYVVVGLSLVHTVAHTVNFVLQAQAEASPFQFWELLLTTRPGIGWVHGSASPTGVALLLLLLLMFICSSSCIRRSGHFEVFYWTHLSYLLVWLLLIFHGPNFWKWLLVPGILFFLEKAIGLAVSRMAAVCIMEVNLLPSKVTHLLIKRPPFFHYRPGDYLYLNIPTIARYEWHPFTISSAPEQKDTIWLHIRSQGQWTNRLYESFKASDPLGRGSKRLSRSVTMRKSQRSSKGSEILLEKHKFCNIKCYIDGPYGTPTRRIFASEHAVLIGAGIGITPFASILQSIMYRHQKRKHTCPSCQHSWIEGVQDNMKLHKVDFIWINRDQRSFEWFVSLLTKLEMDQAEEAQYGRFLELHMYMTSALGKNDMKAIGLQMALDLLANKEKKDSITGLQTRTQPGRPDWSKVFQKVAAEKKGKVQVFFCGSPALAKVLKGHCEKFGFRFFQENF
Sequence of NADPH oxidase 4 (Homo sapiens) (Q9NPH5 whole entry, looked up): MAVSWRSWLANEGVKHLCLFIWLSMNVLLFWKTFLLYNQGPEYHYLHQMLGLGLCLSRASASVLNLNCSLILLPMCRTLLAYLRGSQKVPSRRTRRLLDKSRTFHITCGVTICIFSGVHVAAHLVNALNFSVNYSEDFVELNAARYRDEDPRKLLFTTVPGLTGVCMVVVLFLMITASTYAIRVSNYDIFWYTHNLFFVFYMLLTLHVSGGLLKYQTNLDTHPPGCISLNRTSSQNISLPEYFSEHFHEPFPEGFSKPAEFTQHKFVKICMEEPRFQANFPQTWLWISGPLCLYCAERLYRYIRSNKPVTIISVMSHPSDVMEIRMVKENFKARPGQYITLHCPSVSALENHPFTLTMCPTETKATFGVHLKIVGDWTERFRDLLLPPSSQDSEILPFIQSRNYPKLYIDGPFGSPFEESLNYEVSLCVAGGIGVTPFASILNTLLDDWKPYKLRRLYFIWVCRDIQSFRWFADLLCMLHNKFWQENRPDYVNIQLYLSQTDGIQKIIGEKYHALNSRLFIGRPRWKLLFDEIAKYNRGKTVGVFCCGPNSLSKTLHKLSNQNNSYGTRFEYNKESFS

Row | SMILES | z-score [1] | composite z-score [2] | z-score [3] | z-score [4] | z-score [5] | z-score [6] | z-score [7] | z-score [8] | z-score [9] | z-score [10] | z-score [11] | z-score [12] | z-score [13] | z-score [14] | z-score [15] | z-score [16] | z-score [17] | z-score [18] | z-score [19] | z-score [20]
1 | CC(CCC(=O)OC[C@H]1O[C@H](C#Cc2ccccc2)C=C[C@@H]1Oc1ccc(C)cc1)=NO[C@H](C)c1cn([C@@H]2COC[C@H]2O)nn1 | -0.6 (inactive) | -0.191 | 26.8 (active) | 3.78 (inactive) | 1.38 (inactive) | -0.643 (inactive) | 1.2 | -2.39 (inactive) | -0.358 (inactive) | -3.36 | 1.28 | 0.0119 | 0.669 | -1.57 | -2 | -0.662 | -4.6e-05 (inactive) | -0.072 | -1.1 | -1.25 (inactive)
2 | CC(C)CON=C1C[C@@H](O)[C@@H](O)[C@@H]2[C@@H]3C(=O)N(Cc4ccc5c(c4)OCO5)C(=O)[C@@H]3CC[C@@H]12 | -0.0395 (inactive) | -0.28 | 7.64 (inactive) | 0.859 (inactive) | -0.0127 (inactive) | 0.548 (inactive) | -0.333 | -0.569 (inactive) | 0.409 (inactive) | 0.443 | 0.606 | -0.724 | -0.211 | 0.828 | -0.51 | 0.367 | 0.115 (inactive) | 0.492 | -1.49 | 0.471 (inactive)
3 | COc1cccc([C@H](O)Cn2cc(-c3ccc(CON=C(C)C)cc3)nn2)c1 | 0.697 (inactive) | -0.103 | 25.6 (active) | 12.2 (active) | 0.99 (inactive) | 1.54 (inactive) | -1.07 | 0.0342 (inactive) | -0.0373 (inactive) | -0.169 | 0.445 | -0.374 | 0.206 | 1.22 | 0.157 | -0.803 | 0.706 (inactive) | -0.0682 | -0.544 | -0.409 (inactive)
4 | CO[C@H]1C[C@@H]2C[C@H](O)CC(CC(=O)O[C@@H](C=CCC(C)C)C[C@@H]3CC[C@H](C)[C@@H](C1)O3)O2 | -0.55 (inactive) | -0.104 | 0.818 (inactive) | 0.41 (inactive) | 0.773 (inactive) | -0.0957 (inactive) | -0.254 | -1.17 (inactive) | 0.226 (inactive) | 1.2 | 0.366 | 0.128 | 0.341 | 0.283 | 0.624 | -0.427 | -0.975 (inactive) | 0.392 | -0.49 | -0.0031 (inactive)
5 | COC(=O)CC=C[C@@H](C)[C@@H](C=NOC(C)CN1CCCCc2nc(C)c(C)cc21)NS(=O)(=O)c1ccc(C)cc1 (stereo not given in full) | 0.599 (inactive) | 0.236 | -0.193 (inactive) | 0.36 (inactive) | 0.151 (inactive) | 0.0733 (inactive) | -0.134 | -0.397 (inactive) | 0.339 (inactive) | 0.266 | -0.366 | 0.61 | 0.0477 | 0.0238 | -0.141 | -0.246 | -0.442 (inactive) | -1.02 | -0.0131 | -0.204 (inactive)
6 | CCOC(=O)[C@H](Cc1ccccc1)NC(=O)CCC1CC(OC(=O)NCc2cccc3ccccc23)CC2(CCCC(COC(=O)NCCc3ccccc3OC)O2)O1 (stereo not given in full) | -0.0287 (inactive) | -0.101 | -0.623 (inactive) | 0.185 (inactive) | -0.602 (inactive) | 0.0286 (inactive) | -0.352 | 0.884 (inactive) | 1.15 (inactive) | 1.06 | -0.111 | -0.211 | -0.521 | -0.123 | -1.39 | 0.527 | -0.177 (inactive) | -0.0487 | -0.193 | 0.737 (inactive)
7 | C[C@@H]1CC[C@H]2C(=O)OC(Cc3ccccc3)CN2[C@H]1c1ccc(Br)cc1 (stereo not given in full) | 0.283 (inactive) | -0.0111 | 1.96 (inactive) | 0.728 (inactive) | -0.23 (inactive) | 0.54 (inactive) | -0.0843 | 0.379 (inactive) | 0.268 (inactive) | 0.151 | 1.47 | -1.25 | 0.556 | 0.637 | -0.66 | 1.34 | -1.43 (inactive) | 0.558 | -0.332 | 0.472 (inactive)
